In PubChem BioAssay (NCI) one finds growth data, which are given here for six compounds.

The panel holds about 83,000 compounds, 20% with a hit somewhere; the sample as a whole holds those more often.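 96-well plates, one dose, 48 hours. Percent growth reported; active if below 10.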 Unmarked numbers belong to inactive results. Calls of active or inactive are those of the source.

This test concerns HL-60(TB) leukemia. The experiment in a line: NCI-60 one-dose screen, 48 h (100 = growth as untreated, 0 = no growth, -100 = all killed). To be noted: 10 µM unless noted.
On to `O=C1[C@@H]2Cc3c([nH]c4ccccc34)[C@H](c3ccc(Br)cc3)N2C(=O)CN1C1CCN(Cc2c(Cl)cccc2Cl)CC1`, for which the growth was -79% (active).

Regarding `C[C@]12CC[C@H]3[C@@H](CC=C4C[C@@H](O)CC[C@@]43C)[C@@H]1CC[C@@H]2[C@](C)(O)CCc1cccnc1`, the growth is 47.6%.

In the case of `C/C(=N\NC(=O)CSc1nc2sc3c(c2c(=O)n1-c1ccccc1)CCC(C)C3)c1ccc(Cl)cc1` (stereo unspecified), the growth is 3.75% (active).

As to `CC(C)(C)OC(=O)Nc1ccc(-c2cccc(Oc3ccc4nnc(Cl)n4n3)c2)cc1`, the growth is 64%.

Regarding `CCc1cc(OC(=O)N2CCN(CCC(C)(COC(C)(C)C)COC(C)(C)C)CC2)ccc1Nc1cc(-c2ccc(-n3cccn3)cc2)[nH]n1`, the growth was 66.5%.

Regarding `O=C(NNc1nc2cc(F)cc(F)c2n2cccc12)c1cccnn1`, the growth is 3.63% (active).
